# SF1 inhibitor: inhibitors of human nuclear receptor SF-1; inhibition, % at 10 µM; actives 0.55% (n = 65,000); Q13285; CHO-K1 Gal4-SF-1 LBD luciferase reporter; AID 525;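 active = inhibition above the mean inhibition of all tested compounds plus 3 SD, cut at about 48% in these data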;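 also: 0% = SF-1 transfected cells with DMSO and 100% = mock-transfected cells lacking SF-1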
# Target sequence (Q13285 whole entry, looked up, the tested form may be a part): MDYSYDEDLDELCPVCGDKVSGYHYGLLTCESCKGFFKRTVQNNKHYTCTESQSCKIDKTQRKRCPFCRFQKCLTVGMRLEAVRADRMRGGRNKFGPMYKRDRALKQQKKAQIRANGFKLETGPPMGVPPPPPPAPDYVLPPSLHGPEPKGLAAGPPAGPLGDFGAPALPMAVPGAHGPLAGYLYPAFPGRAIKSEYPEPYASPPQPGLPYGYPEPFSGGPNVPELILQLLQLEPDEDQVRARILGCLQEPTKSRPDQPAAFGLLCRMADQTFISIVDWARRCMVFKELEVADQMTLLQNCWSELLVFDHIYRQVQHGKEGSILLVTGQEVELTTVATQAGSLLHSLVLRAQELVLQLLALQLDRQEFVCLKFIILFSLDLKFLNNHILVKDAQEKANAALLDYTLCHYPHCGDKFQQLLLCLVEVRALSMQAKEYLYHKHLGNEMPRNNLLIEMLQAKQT
# Starred values were filed as active, the others as inactive. Shown is part of a subset that was picked to be rich in hits.
SMILES,SF1 inhibitor
Cc1ccc(NC(=O)NC2CCCCC2)cc1Cl,-73.8
COc1ccc(C2(CN(C(C)=O)C(C)=O)CCCC2)cc1OC,3.2
CCN(CC)S(=O)(=O)c1ccc(C(=O)NCc2n[nH]c(=S)n2Cc2ccccc2)cc1,3.7
O=C(Cn1nc(Cc2cccnc2)c2ccccc2c1=O)NCc1ccc2c(c1)OCO2,-4.1
CCOC(=O)c1ccccc1NC(=O)c1ccc(NS(C)(=O)=O)cc1,-3.3
Cn1c(=O)c2c(nc(N3CCOCC3)n2CCCNC2=NCCC2)n(C)c1=O,1.7
CCC(Sc1ccccn1)C(=O)Nc1nnc(C)s1 (stereo not given),-5.7
CCn1c(SCC(=O)c2ccc(O)c(O)c2)nnc1-c1ccccc1OC,4.7
COC(=O)C1C(O)=C(C=NCC(C)N=CC2=C(O)C(C(=O)OC)C(C)(C)CC2=O)C(=O)CC1(C)C (stereo not given),-3.7
CCN(CC)c1ccc2cc(NC(=O)CCC(=O)O)c(=O)oc2c1,59.3*
CC(=O)OC1CC2(C)C(=O)CCC2C2CCc3cc(O)ccc3C12 (stereo not given),7.6
Cc1c(Cl)cccc1NC(=O)NC1CCCCC1,-29.2
CCN(CC)CCNC(=O)C1c2cc(OC)c(OC)cc2C(=O)N2CCc3ccccc3C12 (stereo not given),-15.2
CCCS(=O)(=O)c1nnnn1-c1cccc(OC)c1,58.4*
Nc1nnnn1/N=C/C(Br)=C/c1ccccc1,95.6*
COC(=O)CCc1c(C)nn(-c2ccccc2)c1C,-9.2
Cc1ccc(Nc2cc(C)nn2-c2nc(C)cc(=O)[nH]2)cc1,96.4*
CN(c1ccc(C(=O)Nc2ccccc2C(F)(F)F)cc1)S(C)(=O)=O,-15.3
O=C(CN1C(=O)CSC1=O)N1CCc2ccccc2C1,-4.6
CCCc1nnc(NC(=O)CCC(=O)N2CCCCCC2)s1,7.7
Cc1ccc(C(C)C)c(OCCNc2nc3c(c(=O)n(C)c(=O)n3C)n2C)c1,48.9*
Cc1occc1C(=O)n1nnc2ccccc21,4.6
CCN(CC)S(=O)(=O)c1ccc2oc(C(=O)NCC3COc4ccccc4O3)c(C)c2c1 (stereo not given),6.4
O=C(NCc1ccccc1)c1noc2c1CCCCC2,-52.5
COc1ccccc1NC(=O)CSc1nnc(-c2ccc(C)cc2)o1,-56.6
SMILES,SF1 inhibitor
Cc1ccccc1Cn1c2ccccc2c2cn[nH]c(=O)c21,7.6
CCn1nccc1C(=O)Nc1ccc(Cl)cc1Cl,-66.7
CCN1CCN(c2ncnc3c2cnn3-c2ccccc2)CC1,-56.5
Cc1ccc(Cl)cc1NC(=O)CSc1nnc(C)n1-c1ccccc1,15.5
CCC1C(=O)n2nc(-c3ccccc3)cc2N=C1C (stereo not given),-91.2
CCSCCOC(=O)C1=C(C)NC(=O)NC1c1cc(OC)ccc1OC (stereo not given),-5.2
Clc1cc(Cl)c2nc(N3CCOCC3)sc2c1,-57.5
CC(=O)N1CCc2c(sc(NC(=O)c3ccc4c(c3)OCCO4)c2C#N)C1,-77.4
CCN(CC)c1ccc(-c2nn3c(-c4ccccc4OC)nnc3s2)cc1,66.8*
CCOC(=O)c1ncn2c1C(=O)OC2(C)C,-7.6
CN(C1CCCCC1)S(=O)(=O)c1ccc(-n2cnnn2)cc1,26.3
COc1ccc(OC)c(-c2cc(C(=O)NCc3ccco3)no2)c1,2.6
Cc1ccc(-c2nc3nc4ccccc4nc3n2Cc2ccco2)cc1,58.6*
CN1Cc2cc(C(=O)c3cc(Cl)cc(CSc4ncccn4)c3O)cnc2NC1=O,50.0*
NC(=O)C1CCC(NC(=O)OCc2ccccc2)CC1 (stereo not given),-6.2
CCc1ccc2nc(NC(=O)c3cc(C)on3)sc2c1,-117.3
COC(=O)c1cn(C(C)C(=O)NCc2ccco2)c2ccccc12 (stereo not given),13.0
Cc1ccc2cc(C(c3nnnn3Cc3ccccc3)N3CCN(c4ccccc4)CC3)c(=O)[nH]c2c1 (stereo not given),-5.4
COC(=O)c1cc2sc(Cl)cc2n1CC(=O)N1CCCc2ccccc21,2.3
Cn1c(N2CCN(C(=O)NCc3ccccc3)CC2)nc2ccccc21,8.0
CCOC(=O)N1CCC(N2C(=O)c3ccc(C(=O)Nc4ccc(F)cc4F)cc3C2=O)CC1,-6.1
COC(=O)c1sccc1NC(=O)CN1CCN(c2ccc(F)cc2)CC1,-9.1
O=C(Nc1cccc(-c2nc3ccccc3[nH]2)c1)c1ccco1,-27.7
CCN(CC)c1ccc(NC(=O)c2ccccc2F)cc1,-73.8
N#CC1=C(N)C(C#N)(C#N)[C@H](c2ccncc2)[C@H]2CN(C(=O)OCc3ccccc3)CC=C12,48.4*
SMILES,SF1 inhibitor
CCCCNC1C(CC)C(CCC)C(C#N)(C#N)C1(C#N)C#N (stereo not given),22.3
COc1ccc(NC(=O)NCCCN2CCN(c3cc(C)ccc3C)CC2)cc1,48.6*
O=C(COc1ccccc1Cl)Nc1ccc(Cl)cn1,-74.5
C/C(N)=C(/C#N)C(=O)CSc1nc2ccc(C)cc2[nH]1,-76.9
CCCN(CCC)CCSc1nc(O)c(C(C)C)c(=O)[nH]1,-15.8
Cn1c(=O)c2c(nc(N3CCCCCC3)n2Cc2cccc3ccccc23)n(C)c1=O,2.9
COc1ccc(N(C)S(=O)(=O)c2c(C)[nH]c(=O)[nH]c2=O)cc1,-4.4
COc1ccc(CCNc2oc(COc3ccccc3)nc2C#N)cc1,-4.7
Cc1ccc(-c2nc(Nc3ccccc3)n[nH]2)cc1,-64.5
Cc1nnc(SC(=O)N2c3ccccc3Sc3ccccc32)s1,65.1*
CCOc1ccccc1-c1nc(-c2ccc(C)nc2OC)no1,-57.7
NC(=O)c1cc(Cl)cn(-c2ccccc2)c1=O,24.0
CC(C)(C)c1ccc(-c2conc2N)cc1,-51.6
Cn1nc(CC(=O)Nc2ccc3c(c2)OCCO3)c2ccccc2c1=O,62.4*
O=C(Nc1ccc2c(c1)OCO2)c1cccs1,-60.7
Cc1cc(C)n(-c2nc(NC(C)(C)C)nc(NC(C)(C)C)n2)n1,52.7*
Fc1ccc2nc3[nH]c4ccccc4c3nc2c1,-89.5
COc1ccccc1N1CCN(C(=O)C2C3C=CC4(CN(Cc5ccccc5Cl)C(=O)C24)O3)CC1 (stereo not given),17.2
Cc1ccc(S(=O)(=O)N(CCO)c2cc3c(s2)CCCC3)cc1,29.5
COc1ccccc1OCC(=O)c1[nH]c(C)c(C(C)=O)c1C,50.4*
Cc1occc1C(=O)N1CCN(c2ccc(Cl)c(Cl)c2)CC1,55.8*
COc1ccccc1N(CC(=O)NC1CCCC1)C(=O)c1csnn1,-6.6
CN(C)C(=O)N1CCCC(C(=O)NCc2ccccc2)C1 (stereo not given),-2.2
Cc1ccc(SCc2cc(=O)n3[nH]cnc3n2)cc1,3.2
Cn1c(=O)c2c(nc(NC(Cc3ccccc3)C(=O)O)n2Cc2ccccc2)n(C)c1=O (stereo not given),8.9
SMILES,SF1 inhibitor
COC(=O)c1ccc(CSc2nnnn2-c2ccccc2)o1,5.7
Cc1noc(C)c1COC(=O)c1cccnc1SCC(=O)Nc1ccc2c(c1)OCO2,-3.2
O=C(CNS(=O)(=O)c1ccc(Br)s1)Nc1ccc2c(c1)OCCO2,-27.3
O=C1c2ccccc2C(=O)N1Cc1nc(-c2ccccc2)no1,14.6
[O-][N+]1=c2ccc(Nc3ccccc3)cc2=NC12CCCCC2,61.8*
Cn1cc(/C=N/n2cnc3scc(-c4ccc(Cl)cc4)c3c2=O)c2ccccc21,80.8*
CC1(C)CC(=O)C(CC2=C(O)CC(C)(C)CC2=O)=C(O)C1,-3.4
